Laboratory results: PubChem BioAssay AID2012 (Sanford-Burnham Center for Chemical Genomics, 2009)
Hit rate of the full screen: of about 290,000 compounds, about 2,700 (0.93%) were called active. How the calls were made is not given here. The list comes from a sample in which actives are over-represented; it also holds similar structures and randomly drawn compounds.

Biological target: Eukaryotic translation initiation factor 4H (Homo sapiens) (UniProt Q15056)
Assay: human eIF4H binding inhibitors, primary screen, translation initiation inhibitor project, biochemical, uHTS, fluorescence polarization (AID 2012);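 further: calls also rest on retests at 20 µM and on dose response follow-up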
Details: eIF4H fluorescence polarization binding assay, stronger effect = higher value

SMILES	inhibition (at 35 µM)	inhibition (confirmation average, at 20 µM) [%]
CCCCn1c(=O)c(C(=O)Nc2ccccc2Cl)c(O)c2ccccc21	-6% (inactive)	
O=[N+]([O-])c1cnc2ccc3ccccc3c2c1	1.5% (inactive)	
CC1(C)Cc2c(C#N)c(N3CCNCC3)nc(-c3ccco3)c2CS1	84.6% (active)	77.5
O=C1NC(=O)N(Cc2ccco2)C(=O)/C1=C\c1cccn1CCOc1ccccc1	49.4% (inactive)	
COc1ccc(N2C(=O)/C(=C/c3ccco3)C(=O)NC2=S)cc1	74.6% (active)	76.5
O=C(Cc1ccc(Cl)cc1)NCCN1CCN(C(=O)Cc2ccc(Cl)cc2)CC1	-0.4% (inactive)	
CCN1CCN(Cc2cc(OC)c3c(c2)OCO3)CC1	10.2% (inactive)	
CCC(=NCc1ccco1)c1c(O)n(Cc2ccccc2)c(=O)[nH]c1=O	67.3% (active)	73.8
O=c1c2ccccc2nc(/C=C/c2ccc(F)cc2)n1-c1ccccc1O	18.9% (inactive)	
O=c1[nH]c(=O)n(CCc2ccccc2)c(O)c1/C=N/N1CCOCC1	3.3% (inactive)	
COc1cccc(C(=O)N2C[C@H]3C[C@@H](C2)c2cccc(=O)n2C3)c1	18.7% (inactive)	
COc1ccc(CN2C(=O)NC(=O)/C(=C\c3ccc(OC)c(OC)c3OC)C2=O)cc1	9% (active)	60.4
O=C(N/N=C/c1c(O)n(Cc2ccccc2)c(=O)[nH]c1=O)c1ccccc1	74.3% (active)	67.6
CC(=NCC1CCCO1)c1c(O)n(-c2ccccc2)c(=O)[nH]c1=O (centres undefined)	-5.3% (inactive)	
CN(C)C(=O)Oc1ccc2c(c1)O/C(=C\c1ccccc1)C2=O	-7% (inactive)	
O=c1[nH]c(=O)n(Cc2ccccc2)c(O)c1/C=N/Nc1c(F)c(F)c(F)c(F)c1F	92.3% (active)	
COc1ccc(CNCCc2c[nH]c3ccccc23)cc1OC	-0.9% (inactive)	
COc1ccc2[nH]c3c(c2c1)CCN[C@H]3C	-4.1% (inactive)	
CCC(=NCCc1ccccc1)c1c(O)n(C2CCCCC2)c(=O)[nH]c1=O	-8% (inactive)	
O=C1NC(=O)N(CCc2ccc(F)cc2)C(=O)/C1=C/C=C/c1ccccc1	4.2% (inactive)	
CCCCC(=O)N/N=C/c1c(O)n(CCC2=CCCCC2)c(=O)[nH]c1=O	26.1% (inactive)	
c1ccc(CCNC2CCCCCC2)cc1	11% (inactive)	
Cc1cccc(NC(=O)N2CC3CC(C2)c2cccc(=O)n2C3)c1 (centres undefined)	-1.5% (inactive)	
Cc1cccc(N2C(=O)NC(=O)/C(=C\c3cnn(-c4ccccc4)c3)C2=O)c1	-2.6% (inactive)	
Cc1nc2ccccc2c(=O)n1-c1ccc(Cl)cc1Cl	1.9% (inactive)	

SMILES	inhibition (at 35 µM)	inhibition (confirmation average, at 20 µM) [%]
Cc1ccc(C2CN(C)CC2C(=O)c2ccc(F)cc2)cc1 (centres undefined)	-1.4% (inactive)	
O=c1[nH]c(=O)n(CCc2ccc(F)cc2)c(O)c1/C=N/N1CCCCC1	-3.1% (inactive)	
COc1cccc(N2C(=O)NC(=O)/C(=C\c3ccc([N+](=O)[O-])s3)C2=O)c1	73.8% (active)	101
O=C(O)COc1ccccc1/C=C1\C(=O)NC(=O)N(CCC2=CCCCC2)C1=O	94% (active)	
CN(c1ccccc1)c1ccc([N+](=O)[O-])c2nonc12	9.8% (inactive)	
CN(C)c1ccc(/C=C2\CC3C4CC=C5CC(O)CCC5(C)C4CCC3(C)C2=O)cc1 (centres undefined)	3.9% (active)	87.3
CCN(CC)C(=O)c1ccc(NC(=O)c2sccc2-c2ccccc2)cc1	-5.8% (inactive)	
O=C1NC(=O)N(c2ccccc2)C(=O)/C1=C/c1ccc([N+](=O)[O-])s1	70.5% (inactive)	22.6
Cc1ccc(S(=O)(=O)N(C)c2ccc(C(=O)NCC3(N(C)C)CCCCC3)cc2)cc1	0.5% (inactive)	
CN(C)S(=O)(=O)c1cc(C(=O)N2CCC(C(=O)O)(c3ccccc3)CC2)ccc1Cl	-1.5% (inactive)	
C=CCN1C(=O)NC(=O)/C(=C/c2ccc(OCC(=O)Nc3ccc(C)cc3)cc2)C1=O	-6.2% (inactive)	
Oc1cc2c(cc1CN1CCN(c3ccccc3)CC1)OCO2	-8.2% (inactive)	
CCCCC(=O)N/N=C/c1c(O)n(-c2ccccc2)c(=O)[nH]c1=O	12.9% (inactive)	
COc1ccc(N=Cc2c(O)n(C)c(=O)[nH]c2=O)cc1	35.4% (inactive)	
COc1ccc(CNCCc2ccc3c(c2)OCO3)c(OC)c1OC	18.8% (inactive)	
CC(=O)c1c(O)n(C2CCCCCC2)c(=O)[nH]c1=O	82% (active)	
CCCCn1c(O)c(C(CC)=NCc2ccco2)c(=O)[nH]c1=O	9.5% (inactive)	
CC/C(=N\NC(=O)c1ccccc1O)c1c(O)n(Cc2ccccc2)c(=O)[nH]c1=O	43.2% (inactive)	
Cc1cc(/C=C2/C(=O)NC(=O)N(Cc3ccco3)C2=O)c(C)n1-c1ccc(C(=O)O)cc1	84% (inactive)	42.8
O=C(N/N=C/c1c(O)n(C2CC2)c(=S)[nH]c1=O)c1ccccc1	10.1% (inactive)	
CN1CCC(OC(=O)c2cccc(F)c2)CC1	-5.1% (inactive)	
CC1CCC(N(C)C2CCN(C)CC2)CC1 (centres undefined)	-3.9% (inactive)	
CCN1C(=O)C(=Cc2c(C)n(CC(=O)NCC3CCCO3)c3ccccc23)C(=O)N(CC)C1=S (centres undefined)	48.5% (inactive)	
COc1cccc(OC)c1C(=O)NC(=S)N1C[C@H]2C[C@H](C1)c1cccc(=O)n1C2	-6.5% (inactive)	
CC(=O)Nc1ccc(C(=O)C(Cc2ccccc2)N(C)C)cc1 (centres undefined)	-9.3% (inactive)	
